Each structure is given as a SMILES string. The source made the active and inactive calls.

Assay [1] in a line: small molecules captured by biotinylated probe aFSTL3 – biochemical, small-molecule microarray, fluorescence 635/667, stem cell growth factor project, primary screen (AID 1064).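 Note: measures binding of the biotinylated anti-FSTL3 antibody to printed compounds.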 As to conditions: higher = more signal.
A short description of assay [2]: binders from COS7 lysate, DM2A8 probe, primary screen, torsin A project, cell lysate, small-molecule microarray, fluorescence 635/667 (AID 1065). To be noted: higher = more signal, COS7 lysate expressing mutant human TOR1A.
Assay [3] is described as follows: small molecules captured by biotinylated probe aFGF2 – biochemical, small-molecule microarray, fluorescence 635/667, stem cell growth factor project, primary screen (AID 1067).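 Note: measures binding of biotinylated aFGF2 protein to printed compounds on slides; z-score merges feature fluorescence and signal-to-noise across triplicate slides.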 To be noted: higher = more signal.
Assay [4] is described as follows: small molecules captured by biotinylated probe aFGF10 – biochemical, small-molecule microarray, fluorescence 635/667, stem cell growth factor project, primary screen (AID 1071).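 Note: score merges 667 nm spot intensity and signal to noise from triplicate slides.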 To be noted: higher = more signal.
Assay [5] concerns the target Neurogenic locus notch homolog protein 2 (Homo sapiens) (UniProt Q04721). The assay is described as follows: small molecules binding Notch2 protein – biochemical, small-molecule microarray, 635 nm fluorescence, stem cell growth factors, primary screen (AID 1073). As to conditions: higher = more signal.
The target in assay [6] is Pro-neuregulin-1, membrane-bound isoform (Homo sapiens) (UniProt Q02297). The assay is described as follows: small molecules binding neuregulin-1 protein – biochemical, small-molecule microarray, fluorescence 635/667, psychiatric disease protein project, primary screen (AID 1075).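 Note: score combines 667 nm spot fluorescence with signal to noise.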 To be noted: NRG1 binding, 635 nm fluorescence, higher = more signal.
In assay [7] the test system is Neuregulin-1 EGF-like domain. In words: small molecules binding NRG1 EGF domain – biochemical, small-molecule microarray, 635 nm fluorescence, primary screen (AID 1081).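 Note: binding of the protein to compounds printed on small-molecule microarray slides.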 To be noted: higher = more signal.
The nature of assay [8]: FRG1 expression reporter modulators in myotubes – cell-based, C2C12 myotubes, firefly/Renilla luciferase, luminescence, FRG1 inhibition for FSHD, primary screen (AID 1084). To be noted: FRG1 promoter luciferase, higher = more signal, called active from +8 up or from −8 down.
Assay [9] is described as follows: small molecules captured by biotinylated probe aFST – biochemical, small-molecule microarray, fluorescence 635/667, stem cell growth factor project, primary screen (AID 1086).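 Note: score merges 667 nm fluorescence with signal-to-noise of each printed compound spot.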 To be noted: higher = more signal.
Assay [10] in a line: binders of probe aHhip on microarray, primary screen, stem cell growth factor project, biochemical, small-molecule microarray, fluorescence 635/667 (AID 1087).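 Note: score merges spot fluorescence at 667nm with spot signal to noise ratio.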 To be noted: higher = more signal.
Assay [11] concerns PRMT1 (protein arginine N-methyltransferase 1). In words: small molecules binding arginine methyltransferase PRMT1 – biochemical, small-molecule microarray, 635 nm fluorescence, primary screen (AID 1088).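 Note: binding of Prmt1 protein to compounds spotted on small-molecule microarray slides.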 To be noted: higher = more signal.
The nature of assay [12]: growth effects on S. cerevisiae YJM789 – YJM789 clinical isolate, OD600, 24 h, basal, primary screen (AID 1089).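 Note: growth of clinical yeast isolate S. cerevisiae YJM 789 seeded 1000 cells per well; test concentration not given here.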 To be noted: higher = more signal, called active from +8 up or from −8 down.
Assay [13] in a line: S. pombe growth modifiers, basal conditions – strain 972, OD600, 24 h, no modulator, primary screen (AID 1090).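 Note: basal condition with compound alone and no growth modifier present; test concentration not given here.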 To be noted: S. pombe 972 growth, higher = more signal, called active from +8 up or from −8 down.
A short description of assay [14]: budding yeast growth modifiers under rapamycin – strain BY4716, OD600, 96 h, primary screen (AID 1091). Note: test concentration not given here. As to conditions: S. cerevisiae BY4716 + rapamycin, higher = more signal, called active from +8 up or from −8 down.
Assay [15] deals with Torsin-1A-interacting protein 2 (Homo sapiens) (UniProt Q8NFQ8). In words: small molecules binding lysate-expressed LULL1 – cell lysate, human LULL1 lysate, 635/667 nm fluorescence, primary screen (AID 1092).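 Note: probe is lysate of COS7 cells overexpressing human LULL1; score merges per-feature 667 nm fluorescence with signal-to-noise.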 To be noted: small-molecule microarray, hLULL1 lysate binding, 635 nm fluorescence; higher = more signal.
A short description of assay [16]: optical density change of DRC41 E. coli – strain DRC41, OD650, 24 h, E. coli filamentation project, primary screen (AID 1093).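 Note: MC1000 strain lacking acrAB efflux and sulA so SOS filamentation is blocked; test concentration not given here.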 As to conditions: E. coli DRC41 growth, higher = more signal, called active from +8 up or from −8 down.
The nature of assay [17]: probe aLefty2 binding to arrayed compounds – biochemical, biotinylated probe, 635/667 nm fluorescence, primary screen (AID 1094).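 Note: score merges spot fluorescence near 667 nm with spot signal-to-noise ratio.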 As to conditions: small-molecule microarray, higher = more signal.
For assay [18], the system named is Noggin (protein binding on small-molecule microarray). The assay is described as follows: small molecules binding Noggin protein – biochemical, 635/667 nm fluorescence, primary screen (AID 1095).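 Note: score merges 667 nm feature fluorescence with signal to noise over triplicate slides.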 To be noted: 635 nm fluorescence, higher = more signal.
The target in assay [19] is Neurogenic locus notch homolog protein 3 (Homo sapiens) (UniProt Q9UM47). In words: small molecules binding NOTCH3 protein – biochemical, 635/667 nm fluorescence, primary screen (AID 1096). As to conditions: small-molecule microarray, 635 nm fluorescence, higher = more signal.
Assay [20] is described as follows: probe aEGFR binding to arrayed compounds – biochemical, biotinylated probe, 635/667 nm fluorescence, primary screen (AID 1097).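 Note: probe is a biotinylated anti-EGFR antibody binding compounds printed on slides; score combines fluorescence near 667 nm and signal to noise of each spot.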 To be noted: small-molecule microarray, higher = more signal.

Chain of Neurogenic locus notch homolog protein 3 (Homo sapiens) (Q9UM47 whole entry, looked up): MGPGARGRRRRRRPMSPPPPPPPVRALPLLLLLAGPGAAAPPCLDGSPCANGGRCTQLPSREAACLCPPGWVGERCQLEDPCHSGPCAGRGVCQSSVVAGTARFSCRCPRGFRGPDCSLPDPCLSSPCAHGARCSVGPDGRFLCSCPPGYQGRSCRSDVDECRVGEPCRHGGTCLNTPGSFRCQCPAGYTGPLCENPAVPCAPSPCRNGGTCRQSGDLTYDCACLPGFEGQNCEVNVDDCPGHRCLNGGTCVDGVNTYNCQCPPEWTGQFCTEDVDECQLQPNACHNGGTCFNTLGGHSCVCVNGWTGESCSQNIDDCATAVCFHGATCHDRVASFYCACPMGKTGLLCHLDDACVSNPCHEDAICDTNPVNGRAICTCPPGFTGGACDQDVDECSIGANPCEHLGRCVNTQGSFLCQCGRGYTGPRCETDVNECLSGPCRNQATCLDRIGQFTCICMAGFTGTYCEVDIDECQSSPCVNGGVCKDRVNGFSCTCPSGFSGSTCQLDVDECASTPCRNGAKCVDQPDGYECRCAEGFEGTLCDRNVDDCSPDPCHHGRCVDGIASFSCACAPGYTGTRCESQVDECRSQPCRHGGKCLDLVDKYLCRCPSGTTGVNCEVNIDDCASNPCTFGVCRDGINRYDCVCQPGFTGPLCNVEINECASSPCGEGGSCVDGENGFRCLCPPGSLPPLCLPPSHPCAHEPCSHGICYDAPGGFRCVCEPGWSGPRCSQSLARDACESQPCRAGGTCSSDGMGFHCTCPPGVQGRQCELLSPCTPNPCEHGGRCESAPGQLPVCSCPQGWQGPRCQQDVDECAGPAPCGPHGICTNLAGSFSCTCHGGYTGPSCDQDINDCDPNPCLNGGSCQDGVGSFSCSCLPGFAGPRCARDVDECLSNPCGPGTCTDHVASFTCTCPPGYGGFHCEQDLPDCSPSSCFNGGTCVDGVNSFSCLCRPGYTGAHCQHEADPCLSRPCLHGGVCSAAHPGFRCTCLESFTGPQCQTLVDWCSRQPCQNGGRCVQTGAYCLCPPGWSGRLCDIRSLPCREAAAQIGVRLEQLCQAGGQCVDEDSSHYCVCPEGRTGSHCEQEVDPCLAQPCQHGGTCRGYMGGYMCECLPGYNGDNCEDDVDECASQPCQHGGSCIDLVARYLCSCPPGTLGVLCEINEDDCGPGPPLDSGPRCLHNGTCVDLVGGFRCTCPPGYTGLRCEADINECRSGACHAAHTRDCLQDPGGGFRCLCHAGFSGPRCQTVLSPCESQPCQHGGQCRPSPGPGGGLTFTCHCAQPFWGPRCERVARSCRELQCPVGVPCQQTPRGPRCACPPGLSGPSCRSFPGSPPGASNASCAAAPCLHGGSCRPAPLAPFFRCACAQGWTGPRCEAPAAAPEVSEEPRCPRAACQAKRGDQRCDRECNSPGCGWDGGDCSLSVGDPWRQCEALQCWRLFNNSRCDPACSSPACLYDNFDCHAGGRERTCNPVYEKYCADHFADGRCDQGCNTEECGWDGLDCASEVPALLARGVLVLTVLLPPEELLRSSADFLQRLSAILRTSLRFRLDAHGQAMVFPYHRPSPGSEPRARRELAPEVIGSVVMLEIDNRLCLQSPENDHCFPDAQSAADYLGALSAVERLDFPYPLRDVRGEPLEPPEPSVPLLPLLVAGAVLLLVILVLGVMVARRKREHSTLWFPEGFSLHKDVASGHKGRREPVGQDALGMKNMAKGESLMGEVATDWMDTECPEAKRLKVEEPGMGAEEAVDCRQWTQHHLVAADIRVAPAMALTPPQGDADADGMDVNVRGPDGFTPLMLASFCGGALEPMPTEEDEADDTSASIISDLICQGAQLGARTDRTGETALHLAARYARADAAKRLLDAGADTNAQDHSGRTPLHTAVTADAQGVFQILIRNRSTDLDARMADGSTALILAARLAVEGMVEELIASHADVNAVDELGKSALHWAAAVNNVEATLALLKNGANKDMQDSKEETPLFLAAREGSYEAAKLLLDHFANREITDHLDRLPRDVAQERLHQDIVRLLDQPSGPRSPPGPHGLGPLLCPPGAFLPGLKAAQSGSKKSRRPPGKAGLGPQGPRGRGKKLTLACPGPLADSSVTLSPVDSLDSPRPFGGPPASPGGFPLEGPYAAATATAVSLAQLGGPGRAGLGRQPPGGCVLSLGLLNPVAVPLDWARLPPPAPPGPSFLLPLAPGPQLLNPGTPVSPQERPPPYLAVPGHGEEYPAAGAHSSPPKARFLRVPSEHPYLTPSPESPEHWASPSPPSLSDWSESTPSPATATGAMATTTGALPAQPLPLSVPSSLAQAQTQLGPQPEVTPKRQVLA
Chain of Torsin-1A-interacting protein 2 (Homo sapiens) (Q8NFQ8 whole entry, looked up): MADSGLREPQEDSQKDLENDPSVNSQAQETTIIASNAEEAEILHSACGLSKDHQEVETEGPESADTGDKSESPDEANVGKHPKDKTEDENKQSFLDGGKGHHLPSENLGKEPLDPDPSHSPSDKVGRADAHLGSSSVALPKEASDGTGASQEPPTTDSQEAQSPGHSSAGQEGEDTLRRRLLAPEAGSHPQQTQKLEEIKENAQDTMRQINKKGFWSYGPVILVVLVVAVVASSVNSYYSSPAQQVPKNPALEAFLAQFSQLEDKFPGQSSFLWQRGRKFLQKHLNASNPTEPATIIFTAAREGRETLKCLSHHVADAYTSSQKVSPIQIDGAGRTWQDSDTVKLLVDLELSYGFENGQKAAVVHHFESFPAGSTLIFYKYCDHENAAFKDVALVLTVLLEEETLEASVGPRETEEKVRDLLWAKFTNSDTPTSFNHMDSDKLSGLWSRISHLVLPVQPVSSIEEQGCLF
Chain of Pro-neuregulin-1, membrane-bound isoform (Homo sapiens) (Q02297 whole entry, looked up, the tested form may be a part, canonical isoform): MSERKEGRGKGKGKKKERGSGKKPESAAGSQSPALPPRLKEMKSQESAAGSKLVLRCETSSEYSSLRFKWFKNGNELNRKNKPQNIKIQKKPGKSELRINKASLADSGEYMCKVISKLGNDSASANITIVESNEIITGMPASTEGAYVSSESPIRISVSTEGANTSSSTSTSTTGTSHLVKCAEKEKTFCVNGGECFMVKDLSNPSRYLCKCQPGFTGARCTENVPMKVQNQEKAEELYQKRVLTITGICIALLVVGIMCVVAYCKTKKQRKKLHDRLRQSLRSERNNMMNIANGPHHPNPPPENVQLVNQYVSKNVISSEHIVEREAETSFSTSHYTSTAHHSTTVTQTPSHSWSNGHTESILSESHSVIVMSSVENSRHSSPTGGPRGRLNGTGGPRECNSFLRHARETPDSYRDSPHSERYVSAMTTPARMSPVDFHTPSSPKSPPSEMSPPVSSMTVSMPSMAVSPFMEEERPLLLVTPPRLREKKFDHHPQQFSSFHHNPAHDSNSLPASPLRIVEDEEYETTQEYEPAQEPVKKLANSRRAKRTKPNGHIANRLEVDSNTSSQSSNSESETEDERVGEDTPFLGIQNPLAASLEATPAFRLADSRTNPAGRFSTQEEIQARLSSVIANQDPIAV

`O[C@@H](Cc1ccccc1)[C@H]1C2C=CCCC=C2CN1Cc1cccc(Cl)c1` (stereo not given in full): the composite z-score is -0.328 in assay [1]; -0.0571 in [2]; -0.0075 in assay [3]; 0.617 in assay [4]; 0.944 in assay [5]; 0.898 in [6]. Further, the composite z-score in assay [7] was 1.19; in [9], 0.61; in assay [10] it was -0.214; in [11] it was 1.42; in [15], 1.17; in [17], -0.101. Also, the composite z-score in [18] was 0.728; in assay [19], 1.12; in [20], -0.0039. The z-score is -1.45 (inactive) in assay [8]; -0.14 (inactive) in [12]; -2.92 (inactive) in [13]; -0.742 (inactive) in [14]; 1.35 (inactive) in assay [16].
Take `CCOC(=O)C[C@H]1[C@H](OC(=O)c2ccc(C(=O)c3ccccc3)cc2)[C@@H](NC(=O)c2ccc3ccccc3c2)c2cc(OCCCO)ccc2N1C(=O)Cc1ccc(OC)cc1`: the composite z-score in assay [1] was -0.242; in assay [2] it was 0.151; in assay [3], -0.146; in [4], 0.66; in assay [5], 0.361; in assay [6] it was 0.401. Besides, the composite z-score in assay [7] is 0.107; in assay [9], 0.441; in [10], -0.0645; in [11], 0.789; in assay [15], 1.43; in [17], 0.0633. The results for the composite z-score in [18], in assay [19] and in [20] were 0.0199, 0.479 and -0.0688, respectively. Moreover, the z-score in [8] is -0.314 (inactive); in [12] it was -0.0229 (inactive); in assay [13], 0.713 (inactive); in assay [14], 0.118 (inactive); in assay [16], 0.458 (inactive).
Take `O=C1[C@@]23C=C(Br)[C@H](C[C@@H]2CCOC3)[C@@]12CO2`: the composite z-score in assay [1] is -0.655; in assay [2] it was 0.113; in [3], -0.103; in [4], 0.283; in assay [5], 0.306; in assay [6], -0.213. In addition, the composite z-score in assay [7] is -0.1; in assay [9], -0.0444; in [10], 0.0373; in assay [11] it was -0.414; in assay [15] it was 0.102; in assay [17], -0.217. For the same compound, the composite z-score in assay [18] amounted to 0.721; in [19] it was 0.372; in [20], 0.0372. In addition, the z-score in [8] was -0.413 (inactive); in assay [12] it was 0.24 (inactive); in assay [13] it was -2.31 (inactive); in [14], -0.582 (inactive); in assay [16], -0.0015 (inactive).
With `C=CCOC(=O)[C@@H]1[C@H]2C(=O)O[C@H](c3ccccc3)[C@H](c3ccccc3)N2[C@H](c2ccc(OCCOC(=O)[C@H]3C[C@H]4C(=O)N5CCC[C@H]5C(=O)N4[C@H]3c3ccc(O)cc3)cc2)[C@@]12C(=O)Nc1ccc(I)cc12`, the composite z-score in [1] was -0.493; in [2], 0.942; in [3], -0.0958; in assay [4] it was 0.59; in assay [5] it was 0.929; in assay [6], 0.782. Moreover, the composite z-score in [7] was 1.24; in assay [9], -0.0364; in assay [10], -0.34; in [11], 1.54; in assay [15], 1.95; in [17], -0.203. Moreover, the composite z-score is 1.46 in assay [18], 1.07 in [19] and -0.119 in [20]. Further, the z-score was -0.627 (inactive) in assay [8]; 0.825 (inactive) in [12]; 0.267 (inactive) in assay [13]; 3.14 (inactive) in [14]; 0.553 (inactive) in assay [16].
For the compound `CC(C)N1C(=O)[C@@]2(Cc3ccccc31)c1ccccc1C(=O)N(Cc1ccccc1Cl)[C@H]2c1ccc(CO)cc1`, the composite z-score in [1] was -0.0423; in assay [2], -0.149; in assay [3], -0.177; in [4] it was -0.272; in assay [5], -0.791; in assay [6] it was -0.371. For the same compound, the composite z-score in assay [7] is 0.0118; in assay [9], -0.377; in [10], -0.319; in assay [11], 0.477; in assay [15], -0.203; in assay [17], -0.153. For the same compound, the values for the composite z-score in assay [18], in assay [19] and in assay [20] were -0.665, -0.942 and -0.152, respectively. Besides, the z-score in assay [8] is -0.426 (inactive); in assay [12], -1.05 (inactive); in assay [13] it was -1.17 (inactive); in assay [14], -2.86 (inactive); in assay [16] it was -1.25 (inactive).
Take `NCCCCCCNC(=O)[C@@H]1C[C@@H]2C(=O)NCC(=O)N2[C@@H]1c1ccc(O)cc1`: the composite z-score is -0.175 in assay [1]; 0.853 in assay [2]; -0.14 in [3]; 0.177 in [4]; 0.571 in [5]; 1.32 in assay [6]. The composite z-score in assay [7] was 1.41; in assay [9] it was 0.703; in assay [10], -0.207; in [11] it was 1.56; in assay [15], 1.01; in assay [17], -0.0324. Further, the figures for the composite z-score in assay [18], in assay [19] and in assay [20] were 1.58, 1.07 and -0.0409, respectively. Moreover, the z-score is 1.03 (inactive) in [8]; 0.0703 (inactive) in assay [12]; 0.467 (inactive) in assay [13]; -0.129 (inactive) in assay [14]; 1.1 (inactive) in [16].
Take `O=C1C[C@]2(c3ccc([N+](=O)[O-])cc3)C(=O)N(CC(F)(F)F)c3cc(CO)ccc3[C@H]2N1C1CCCCC1`: the composite z-score in assay [1] is 0.342; in assay [2], -0.819; in assay [3], -0.148; in [4], -0.91; in assay [5], -0.488; in assay [6] it was -0.722. In addition, the composite z-score in assay [7] is -1.5; in [9] it was -0.167; in [10] it was -0.226; in assay [11], 0.137; in assay [15], -0.0451; in [17] it was -0.216. For the same compound, the composite z-score in [18] is -0.425; in assay [19], -1.41; in assay [20] it was -0.201. The z-score was 0.0655 (inactive) in assay [8]; 0.926 (inactive) in [12]; -0.378 (inactive) in assay [13]; -1.03 (inactive) in [14]; 0.685 (inactive) in [16].
As to `CCCC[C@@H]1C[C@H]1[C@@H](NC(=O)c1ccco1)c1ccc(-c2ccccc2)cc1`, the composite z-score is -0.207 in [1]; -0.194 in [2]; -0.176 in [3]; 0.203 in assay [4]; 0.571 in assay [5]; -0.343 in assay [6]. Further, the composite z-score in assay [7] is 1.02; in assay [9] it was 0.425; in [10], 0.0922; in assay [11] it was 1.11; in [15] it was -0.397; in assay [17], 0.0682. Moreover, the composite z-score was 0.61 in [18], 0.234 in assay [19] and 0.0258 in [20]. The z-score in [8] is 1.85 (inactive); in assay [12] it was 0.186 (inactive); in assay [13] it was 0.316 (inactive); in [14] it was 0.569 (inactive); in assay [16], -1.45 (inactive).
Consider `CCOC(=O)C[C@H]1[C@H](OC(=O)c2ccc(-c3ccccc3)cc2)[C@@H](NC(=O)Cc2ccc(OC)cc2)c2cc(OCCCO)ccc2N1C(=O)c1ccccc1`, for which the composite z-score in assay [1] was -0.0117; in assay [2] it was -0.354; in assay [3], -0.0316; in assay [4] it was 0.23; in [5] it was 0.255; in assay [6], 0.176. Further, the composite z-score in [7] was 0.3; in assay [9], 0.376; in assay [10] it was -0.0391; in assay [11], -0.15; in [15], 0.905; in assay [17], 0.044. Further, the composite z-score in assay [18] was 0.763; in assay [19] it was 0.238; in [20], -0.122. The z-score was -0.831 (inactive) in assay [8]; 0.359 (inactive) in assay [12]; 0.822 (inactive) in [13]; 0.72 (inactive) in assay [14]; -0.69 (inactive) in assay [16].
